Test results from PubChem BioAssay (EPA / NIEHS).
Activity calls are given as the source filed them. Rule for the calls: active = hit-call score of the fitted dose curve at least 0.9, where 1 is the maximum; inactive = score below 0.9.

Read-out: Insulin-like growth factor-binding protein 1 (IGFBP1), IGFBP1 (gene 3484)
Assay: LTEA_HepaRG_IGFBP1: Life Technologies and Expression Analysis (LTEA) Assay for Insulin-like growth factor-binding protein 1 (IGFBP1) using HepaRG (AID 2283508)
Details: mRNA level, 48 h; actives raise or lower the signal
Method: LTEA_HepaRG is a cell based, multiplexed-readout assay that uses HepaRG, a human liver cell line, with measurements taken at 48 hours after chemical dosing on a 96-well plate.LTEA_HepaRG_IGFBP1 is one of 102 assay component(s) measured in the LTEA HepaRG cell culture assay. It is a marker of Cell proliferation, survival, death.Data from the assay component LTEA_HepaRG_IGFBP1 was analyzed into 1 endpoint. This assay endpoint, LTEA_HepaRG_IGFBP1, was analyzed with bidirectional fitting relative to DMSO as the negative control and baseline of activity. Using a type of inducible reporter, measures of mRNA induction for gain or loss-of-signal activity can be used to understand regulation of transcription factor activity. To generalize the intended target to other relatable targets, this assay endpoint is annotated to the transporter intended target family, where the subfamily is hormone carrier protein.
A total of 1060 chemcials from the ToxCast library were tested in eight-point concentration-response experiments. Cell culture and cytotoxicity assays were conducted at Thermo Fisher Scientific's Custom Services facility (Madison, WI). A single lot of human HepaRG cells (Thermo Fisher Scientific, Frederick, MD) was used for the cell culture experiments. 96-well format collagen type I coated plates of human HepaRG cells were prepared using established methods. Briefly, cryopreserved HepaRG cells were thawed, plated at a density of approximately 100,000 cells/well in HepaRG Thaw, Plate, and General Purpose media (HPRG770, Thermo Fisher Scientific), and incubated for 48 hours. 0.5% DMSO was selected as vehicle control to balance the requisite need of DMSO in HepaRG cultures to maintain differentiation (for example, baseline metabolism, proportions of hepatocytes vs. cholangiocytes), while enabling further hepatic receptor pathway activation (for example, PXR and CAR) in response to chemical exposure. 48 hours after plating, the culture medium was replaced with HepaRG Serum-Free Incudtion Media. Cells were exposed to each test chemical in duplicate and maintained in CO2 incubators for another 48 hours. Chemical plates were thawed to room temperature and 200x concentrations of treatment groups were prepared. 8-point conentration-reponse curves were made with the highest exposure at 100 uM, followed by half-log dilutions, all in 0.5% DMSO. Each test plate contained variouse controls, induction positive controls (1mM phenobarbital), cytotoxicity positive controls ([…] aflatoxin B1), vehicle controls (0.5% DMSO), and total lysis controls (0.5% DMSO). Cell morphology images were taken using an Essen IncuCyte FLR automated microscope, with six 96-well plates imaged in about 24 minutes. Images were captured and exported and JPEG files. Spent culture media was transfered to black-well plates for the LDH assay, and remaining media was sorted at -80 C for later use. Cells were treated with RLT buffer and frozen until shipped for gene expression analysis. Total RNA was isolated from the cell suspension in 75 uL of Buffer RLT (Qiagen, Germantown, MD 20874) by Quintiles/Expression Analysis (Durham, NC) using a custom isolation procedure. Total RNA from each plate well was transferred to a preamplification plate. Fluidigm's 96.96 Dynamic ArrayTM (Fluidigm, Amsterdam, the Netherlands) technology was used for gene expression analyses by quantitative reverse transcription polymerase chain reaction (qRT-PCR, performed by Quintiles/Expression Analysis, Durham, NC)89. Standard TaqManTM Assays (Applied Biosystems/ThermoFisher Scientific, Foster City, CA) were used to assess the expression of 93 genes selected based on their selectivity and sensitivity to important hepatic receptors known to be modulated by environmental chemicals; importance in human hepatocyte functionality; and hepatotoxicity. […]

**Q.** How did the outcome turn out when CC1=C(/C=C/C(C)=C/C=C/C(C)=C/CO)C(C)(C)CCC1 was run?
**A.** Its outcome is “inactive”.

**Q.** Which outcome does the source give for CCCCCCOCCO here?
**A.** Its outcome is “inactive”.

**Q.** With COc1cc(-c2nc(NC(=O)c3cc4cc(C)cc(C)c4n3CC(=O)O)sc2CCC2CCCCC2)c(OC)cc1Cl as the molecule, how does the AC50 read?
**A.** Its AC50 is 3.83 µM (active).

**Q.** C[C@]12C=CC(=O)C=C1CC[C@@H]1[C@@H]2C(=O)C[C@@]2(C)[C@H]1CC[C@]2(O)C(=O)CO was tested. Which outcome did it give?
**A.** Its outcome is “inactive”.

**Q.** CNCc1cc(F)ccc1Oc1ccc(Cl)c(Cl)c1 was tested. Which AC50 did it give?
**A.** Its AC50 is 73.5 µM (active).

**Q.** How did the outcome turn out when C[Si]1(C)O[Si](C)(C)O[Si](C)(C)O[Si](C)(C)O1 was run?
**A.** The outcome was “inactive”.

**Q.** For CCCCCCCCCCCCCCCC, which outcome is on record?
**A.** The outcome was “inactive”.

**Q.** For Cc1nc(C)nc(N2C[C@@H](C)N(c3ccnc([C@@H](C)O)n3)[C@@H](C)C2)n1, which outcome is on record?
**A.** The outcome was “inactive”.

**Q.** How did the AC50 turn out when Nc1nc(N)c2nc(CNc3ccc(C(=O)N[C@@H](CCC(=O)O)C(=O)O)cc3)cnc2n1 was run?
**A.** The AC50 was 0.0937 µM (active).

**Q.** NS(=O)(=O)c1cc2c(cc1Cl)NCNS2(=O)=O was tested. Which outcome did it give?
**A.** Its outcome is “inactive”.

**Q.** With CC=Cc1ccc(O)c(OC)c1 as the molecule, how does the outcome read?
**A.** The outcome was “inactive”.

**Q.** C=CCc1ccc(O)c(OC)c1 was tested. Which outcome did it give?
**A.** The outcome was “inactive”.

**Q.** With CCCCCCC(=O)OCC as the molecule, how does the outcome read?
**A.** The outcome was “inactive”.

**Q.** O=C(OCCCCCOC(=O)c1ccccc1)c1ccccc1 was tested. Which AC50 did it give?
**A.** Its AC50 is 1.99 µM (active).

**Q.** How did the outcome turn out when CC(=O)Oc1ccccc1C(=O)O was run?
**A.** Its outcome is “inactive”.

**Q.** With CC(C)c1ccc(C(=O)N=C(N)N)cc1S(C)(=O)=O as the molecule, how does the AC50 read?
**A.** The AC50 was 0.266 µM (active).

**Q.** CC(=O)OCCOCCOCCOC(C)=O was tested. Which outcome did it give?
**A.** The outcome was “inactive”.

**Q.** How did the outcome turn out when Cc1ccc(N(C)C)cc1 was run?
**A.** Its outcome is “inactive”.

**Q.** With CCOC(=O)CCC(=O)OCC as the molecule, how does the outcome read?
**A.** The outcome was “inactive”.

**Q.** With O=C(N[C@@H](Cc1ccccc1)[C@@H](O)C(=O)N1C[C@@H](O)[C@@H](O)C1)c1cc2cc(Cl)ccc2[nH]1 as the molecule, how does the AC50 read?
**A.** The AC50 was 63.4 µM (active).

**Q.** How did the outcome turn out when FC(F)(F)C(F)(F)C(F)(F)C(F)(F)C(F)(F)C(F)(F)CCI was run?
**A.** Its outcome is “inactive”.

**Q.** How did the outcome turn out when C1CCC(SSC2CCCCC2)CC1 was run?
**A.** The outcome was “inactive”.

**Q.** For NC(=O)Cn1c(=O)cc(CCN2CCN(c3nccc4sccc34)CC2)c2ccc(F)cc21, which AC50 is on record?
**A.** The AC50 was 76.6 µM (active).

**Q.** With Cc1c(C(=O)O)c(O)cc2c1C(=O)c1c(O)c([C@@H]3O[C@H](CO)[C@@H](O)[C@H](O)[C@H]3O)c(O)c(O)c1C2=O as the molecule, how does the outcome read?
**A.** Its outcome is “inactive”.

**Q.** Which outcome does the source give for Cc1cccc(C)c1O here?
**A.** The outcome was “inactive”.

**Q.** With Cc1ccccc1Cl as the molecule, how does the outcome read?
**A.** Its outcome is “inactive”.

**Q.** For CC(=O)OC/C=C(\C)CCC=C(C)C, which outcome is on record?
**A.** Its outcome is “inactive”.

**Q.** How did the outcome turn out when Cc1cc(=O)[nH]c(=S)[nH]1 was run?
**A.** The outcome was “inactive”.

**Q.** Which outcome does the source give for CNC(=O)[C@H]1O[C@@H](n2cnc3c(NCc4cc(Cl)ccc4OCc4cc(C)no4)ncnc32)[C@H](O)[C@@H]1N here?
**A.** The outcome was “inactive”.

**Q.** For COc1cc(S(=O)(=O)O)c(C)cc1N=Nc1c(O)ccc2cc(S(=O)(=O)O)ccc12, which outcome is on record?
**A.** Its outcome is “inactive”.

**Q.** With C=CCOC(=O)c1ccccc1C(=O)OCC=C as the molecule, how does the outcome read?
**A.** Its outcome is “inactive”.

**Q.** How did the AC50 turn out when COCCOCCOC was run?
**A.** Its AC50 is 0.683 µM (active).

**Q.** How did the AC50 turn out when CCOc1ccc2c(c1)C(C)=CC(C)(C)N2 was run?
**A.** Its AC50 is 50 µM (active).

**Q.** For CCCCC(CC)COC(=O)CC(C(=O)OCC(CC)CCCC)S(=O)(=O)O (stereo not given), which AC50 is on record?
**A.** The AC50 was 90.7 µM (active).

**Q.** For Cc1ccc(C(C)C)c(O)c1, which outcome is on record?
**A.** Its outcome is “inactive”.

**Q.** How did the outcome turn out when COC(=O)c1ccc(O)cc1 was run?
**A.** The outcome was “inactive”.

**Q.** With Oc1ccc2ccccc2c1N=Nc1ccccc1 as the molecule, how does the AC50 read?
**A.** The AC50 was 5.48 µM (active).

**Q.** Which outcome does the source give for OC[C@@H](O)[C@@H](O)[C@H](O)[C@H](O)CO here?
**A.** Its outcome is “inactive”.

**Q.** COc1ccc(S(=O)(=O)N2C(=O)[C@@](c3ccccc3OC)(N3C[C@H](O)C[C@H]3C(=O)N(C)C)c3cc(Cl)ccc32)c(OC)c1 was tested. Which AC50 did it give?
**A.** Its AC50 is 37.2 µM (active).

**Q.** Which outcome does the source give for COc1cc(C=O)ccc1O here?
**A.** The outcome was “inactive”.
